Shown are actives, neighbours in structure and some others; about 1.3% of the full set was active somewhere.
NCOA1 inh = inhibits human SRC1 coactivator | 360,000 compounds, 0.12% hits | inhibition, % at 3.6 µM | Q15788 | AID 588354 | HEK293 GAL4-SRC1 luciferase reporter, luminescence;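 active = inhibition above the campaign mean plus 3 SD, with each screening campaign given its own cutoff, cut at about 60% in these data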
Gli-Sufu block = antagonists of Gli-Sufu signaling | Sufu-KO-LIGHT fibroblasts, Gli luciferase reporter luminescence | inhibition, % at 5 µM | 340,000 compounds, 0.74% hits;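 active = inhibition above about 55%, limit read from the data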
COUP-TFII inh = NR2F2 (human) inhibition, primary screen. inhibition, % at 8.6 µM. P24468. HEK293T NGFI-A luciferase reporter, luminescence. 370,000 compounds, 0.7% hits;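 active = inhibition above a per-plate cutoff, mean inhibition of test wells between control levels plus 3 SD, cut at about 38% in these data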;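 note: cells cotransfected with COUP-TFII expression vector driving the NGFI-A reporter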
SRC2 inh = inhibits human steroid receptor coactivator 2; Q15596; HEK293 GAL4-SRC2 luciferase reporter, luminescence; inhibition, % at 9 µM; 370,000 compounds, 0.17% hits;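 active = inhibition above the mean inhibition of all tested compounds plus 3 SD, set per campaign, cut at about 52% in these data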
LRH-1 inv ag = suppresses constitutive activity of human LRH-1; O00482; HEK293T StAR-luciferase reporter, LRH-1 transfected, 24 h; inhibition, % at 3.6 µM; 360,000 compounds, 0.13% hits; AID 602396;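 active = inhibition above the mean inhibition of all tested compounds plus 3 SD, cut at about 73% in these data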
NCOA3 inh = human NCOA3 inhibition | HEK293 GAL4-SRC3 luciferase reporter, luminescence | inhibition, % at 3.6 µM | 360,000 compounds, 0.17% hits | AID 588352;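 active = inhibition above a per-campaign cutoff, the mean of all compounds plus 3 SD, cut at about 60% in these data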;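 note: higher means less SRC3-driven luciferase light from the GAL4 reporter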
Gli-Sufu confirm = confirmation of Gli-SUFU pathway antagonists; shares compounds with Gli-Sufu block; Sufu-KO-LIGHT cells, Gli luciferase reporter, luminescence; inhibition, % at 5 µM; 2,500 compounds, 40% hits; AID 602428;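 active = mean inhibition at 5 µM reaching about 45%, limit read from the data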
Gli cytotox = cytotoxicity counter-screen for Gli-SUFU antagonists | shares compounds with Gli-Sufu block | Sufu-KO-LIGHT cells cytotoxicity, ATP luminescence | cytotoxicity, % at 5 µM | 2,500 compounds, 32% hits | AID 651994;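 active = mean cytotoxicity at 5 µM above about 25%, limit read from the data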;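 note: cells exposed to compound overnight for roughly 16 to 18 hours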
Wnt3a cs = inhibits Wnt3a reporter, counter-screen for Gli-SUFU antagonists. inhibition, % at 6.25 µM. AID 651995. Wnt-LIGHT cells, Wnt3a-driven luciferase reporter, luminescence. shares compounds with Gli-Sufu block. 2,500 compounds, 20% hits;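 active = mean inhibition above about 25%, limit read from the data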
Each line names hits and unclear results; the compound was inactive in the other large screens (follow-up assays come after a bar, where shown).

CCOc1ccc(S(=O)(=O)N(C)c2ccc(OCC(=O)NCc3ccco3)cc2)cc1	Gli-Sufu block 95 | Gli-Sufu confirm inactive | Gli cytotox inactive | Wnt3a cs inactive
O=C(CSc1nc2ccccc2c(=O)n1-c1ccccc1)N1CCc2ccccc2C1	Gli-Sufu block 66.7 | Gli-Sufu confirm 73.8 | Gli cytotox 39.6 | Wnt3a cs inactive
O=C(Nc1nc2c(s1)C(=O)CCC2)c1ccccc1	Gli-Sufu block 70 | Gli-Sufu confirm inactive | Gli cytotox 29 | Wnt3a cs inactive
COC(=O)C1CN(Cc2ccc(OC)cc2)CCS(=O)(=O)N1Cc1ccc(F)cc1 (stereo unspecified)	none (no result: NCOA1 inh, Gli-Sufu block, LRH-1 inv ag, NCOA3 inh)
COC(=O)C1CN(Cc2cn(CCC3OCCO3)nn2)CCS(=O)(=O)N1Cc1ccc(C)cc1 (stereo unspecified)	none (no result: NCOA1 inh, Gli-Sufu block, LRH-1 inv ag, NCOA3 inh)
CCOc1ccc(-c2nnn(CC(=O)NCc3ccco3)n2)cc1	none
COc1ccc(-n2c(SCC(=O)Nc3ccc4c(c3)OCO4)nc3sc4c(c3c2=O)CCCC4)cc1	none (no result: NCOA1 inh, Gli-Sufu block, LRH-1 inv ag, NCOA3 inh)
COc1ccc(C2CC(=O)C(c3ccccc3)=CN2Cc2ccccc2)cc1 (stereo unspecified)	none (no result: NCOA1 inh, Gli-Sufu block, LRH-1 inv ag, NCOA3 inh)
Nc1[nH]c2cc(Cl)ccc2c1C(=O)NCCc1ccc(Cl)cc1	none (no result: NCOA1 inh, Gli-Sufu block, LRH-1 inv ag, NCOA3 inh)
Cc1ccc2c(c1)S/C(=C/c1ccc[n+](C)c1)N2CCO	Gli-Sufu block 55 | Gli-Sufu confirm inactive | Gli cytotox inactive | Wnt3a cs inactive
COC(=O)c1cc(S(=O)(=O)N2CCN(c3ccc(C(C)=O)cc3)CC2)c[nH]1	Gli-Sufu block 62 | Gli-Sufu confirm inactive | Gli cytotox inactive | Wnt3a cs inactive
CN1/C(=C\C(=O)COC(=O)CNC(=O)c2ccc3ccccc3c2)C(C)(C)c2ccccc21	none | Gli-Sufu confirm 47 | Gli cytotox inactive | Wnt3a cs inactive
Cc1cc(C)c(S(=O)(=O)N2CCN(C(=O)c3c(C)nn(-c4ccccc4)c3Cl)CC2)c(C)c1	Gli-Sufu block 98 | Gli-Sufu confirm inactive | Gli cytotox inactive | Wnt3a cs inactive
COC(=O)C1=C(C)N(C)C(=NCC2CC2)NC1CCc1ccccc1 (stereo unspecified)	none (no result: NCOA1 inh, Gli-Sufu block, LRH-1 inv ag, NCOA3 inh)
CC(C)=CCN1CCN(Cc2cccn2-c2ncccn2)CC1CCO (stereo unspecified)	none | Gli-Sufu confirm inactive | Gli cytotox inactive | Wnt3a cs inactive
Cc1ccc(C(=O)NC(=S)Nc2ccccc2N2CCOCC2)cc1C	Gli-Sufu block 89 (no result: COUP-TFII inh, SRC2 inh) | Gli-Sufu confirm inactive | Gli cytotox inactive | Wnt3a cs inactive
CC1CCc2nc(NC(=O)c3ccc(S(=O)(=O)N4CCCc5ccccc54)cc3)sc2C1 (stereo unspecified)	none
CC1CCN(C(=O)c2ccc3c(c2NCCO)C(=O)c2ccccc2C3=O)CC1	none
Cc1cc(Nc2ccccc2Br)n2nc(C)nc2n1	none | Gli-Sufu confirm inactive | Gli cytotox inactive | Wnt3a cs inactive
CCc1nnc(NC(=O)c2cc(-c3ccccn3)nc3ccccc23)s1	none
NC(=O)c1ccc(N2CCCCC2)c(N2C(=O)C3CC=CCC3C2=O)c1 (stereo unspecified)	none | Gli-Sufu confirm inactive | Gli cytotox inactive | Wnt3a cs inactive
O=C(COc1ccc2c3c(c(=O)oc2c1)CCCC3)NCCCN1CCOCC1	Gli-Sufu block 94 | Gli-Sufu confirm inactive | Gli cytotox inactive | Wnt3a cs inactive
O=C(Cc1csc(Nc2nc(=S)[nH]c3ccccc23)n1)NCCCN1CCN(c2ccccc2F)CC1	Gli-Sufu block 86 | Gli-Sufu confirm inactive | Gli cytotox inactive | Wnt3a cs inactive
COc1ccccc1/C=N/NC(=O)c1cccc(OC(F)(F)C(F)F)c1	none
CC(=O)C1CCC2C3CCC4=CC(=O)CCC4(C)C3C(O)CC12C (stereo unspecified)	none (no result: Gli-Sufu block)
CCCCCCCCCCCC1N=C(N)NC(CCCO)=C1C(=O)OC (stereo unspecified)	Gli-Sufu block 77.8 | Gli-Sufu confirm inactive | Gli cytotox inactive | Wnt3a cs 27.0
CN1/C(=C\C(=O)COC(=O)c2ccc(O)c(O)c2)C(C)(C)c2ccccc21	Gli-Sufu block 65 (no result: NCOA1 inh, LRH-1 inv ag, NCOA3 inh) | Gli-Sufu confirm 64 | Gli cytotox 26 | Wnt3a cs 75
CCC[C@H]1[C@@H](OC(=O)NCc2cccs2)CC[C@@]23CCCN2C(=O)CCC[C@@H]13	none (no result: NCOA1 inh, Gli-Sufu block, SRC2 inh, LRH-1 inv ag, NCOA3 inh)
O=C1c2ccccc2NC(c2cccc(F)c2)N1Cc1ccco1 (stereo unspecified)	Gli-Sufu block 65 | Gli-Sufu confirm inactive | Gli cytotox inactive | Wnt3a cs inactive
Nc1nc(SCC(=O)Nc2cccc(Oc3ccccc3)c2)n[nH]1	none | Gli-Sufu confirm inactive | Gli cytotox inactive | Wnt3a cs inactive
O=C(CCCCCn1c(=S)[nH]c2ccc(N3CCOCC3)cc2c1=O)NCc1ccc(Cl)cc1	Gli-Sufu block 83 | Gli-Sufu confirm inactive | Gli cytotox inactive | Wnt3a cs inactive
CC(C)c1ccccc1-n1c(SCC(=O)N2CCc3ccccc3C2)nc2ccccc2c1=O	none
O=C(C1CCCN(S(=O)(=O)c2cccc3ccccc23)C1)N1CCN(Cc2ccccc2)CC1 (stereo unspecified)	none (no result: NCOA1 inh, Gli-Sufu block, LRH-1 inv ag, NCOA3 inh)
CCCCC(=O)NC(c1ccc(Cl)cc1Cl)c1ccc2cccnc2c1O (stereo unspecified)	Gli-Sufu block 86 | Gli-Sufu confirm 83 | Gli cytotox 34 | Wnt3a cs 82
C=CCN(C)CC#CCCCCl	none (no result: NCOA1 inh, Gli-Sufu block, LRH-1 inv ag, NCOA3 inh)
O=C(OC12CCCN(C1)/C(=C/c1ccccc1)C2)C1CCCCC1 (stereo unspecified)	none (no result: NCOA1 inh, Gli-Sufu block, LRH-1 inv ag, NCOA3 inh)
Cc1cccc(CCN2C(N(C)C)=NC[C@@H]2CC(C)C)c1	none | Gli-Sufu confirm 56 | Gli cytotox inactive | Wnt3a cs inactive
C#CCN1C(=O)[C@]2(NCCc3c2[nH]c2ccc(OC)cc32)c2cc(F)ccc21	none (no result: NCOA1 inh, Gli-Sufu block, LRH-1 inv ag, NCOA3 inh)
COc1ccc(-n2c(SCC(=O)Nc3cc(C)c(NC(=O)c4ccccc4)cc3OC)nnc2-c2ccco2)cc1	none (no result: NCOA1 inh, Gli-Sufu block, LRH-1 inv ag, NCOA3 inh)
NNC(=O)c1ccc(N2CCc3ccccc32)c([N+](=O)[O-])c1	none
Cc1ccc(-n2ncc(C(=O)Nc3cc(Cl)ccc3C)c2C2CCNCC2)cc1C	none
CCc1cccc(NC(=O)C2CCCN2S(=O)(=O)c2cccc3cccnc23)c1 (stereo unspecified)	none | Gli-Sufu confirm inactive | Gli cytotox inactive | Wnt3a cs inactive
O=C(c1ccc(Br)cc1)c1cc([N+](=O)[O-])ccc1N1CCCCC1	none | Gli-Sufu confirm 60 | Gli cytotox 60 | Wnt3a cs inactive
C[C@@H]1COc2cc(Br)ccc2S(=O)(=O)N1Cc1cn(Cc2ccccc2)nn1	none (no result: NCOA1 inh, Gli-Sufu block, LRH-1 inv ag, NCOA3 inh)
Cc1nnc(C)c2c(C)n(-c3ccccc3)c(C)c12	Gli-Sufu block 59 | Gli-Sufu confirm inactive | Gli cytotox inactive | Wnt3a cs inactive
CCOc1ccccc1NC(=O)C(=O)N/N=C/c1cc(Br)ccc1O	Gli-Sufu block 56 | Gli-Sufu confirm 63 | Gli cytotox 39 | Wnt3a cs 59

Source: PubChem (several laboratories)
